BoNT-F LC inh – BoNT F light chain protease inhibition; Multiplex microsphere protease cleavage assay, flow cytometry; inhibition, % at 10 µM; 360,000 compounds, 0.22% hits; AID 588497; in the data active means inhibition above about 35%, passing the limit was not always enough; inconclusive means no clear call, values can overlap the other calls
Anthrax LF prot – anthrax lethal factor protease inhibition | P15917 | multiplex microsphere protease cleavage assay, LF | 360,000 compounds, 0.12% hits | inhibition, % at 10 µM
BoNT A protease – BoNT A light chain protease inhibition; multiplex microsphere protease substrate cleavage, flow cytometry; inhibition, % at 10 µM; 360,000 compounds, 0.17% hits; AID 588499
Bead autofluor – compound fluorescence in toxin protease inhibitor counterscreen; compound autofluorescence counterscreen, microsphere flow cytometry; active compounds read high; fluorescence intensity (test concentration not listed); 360,000 compounds, 3.1% hits; AID 624483; in the data active means fluorescence intensity above about 16000; inconclusive means no clear call, values can overlap the other calls
MazEF act – activators of E. coli MazEF toxin-antitoxin RNase; P0AE70; FAM/BHQ RNA-DNA oligo cleavage fluorescence, 5 h; activation, % at 20 µM; 350,000 compounds, 0.32% hits; in the data active means activation above about 50%
Target sequence (P0AE70 whole entry, looked up): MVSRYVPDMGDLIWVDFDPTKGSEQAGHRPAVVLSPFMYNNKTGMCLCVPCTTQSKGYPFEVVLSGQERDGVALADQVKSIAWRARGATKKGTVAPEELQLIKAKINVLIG
Hits are given with their value; - = inactive; ? = inconclusive; . = no result shown; + = active, no number. Hits are enriched below; roughly 3.7% of the tested compounds scored in any of these assays. Unless noted, no stated cut-off is given here; in the data, active means inhibition above about 30%; inconclusive means no clear call, values can overlap the other calls; inactive means below that.

SMILES	BoNT-F LC inh	Anthrax LF prot	BoNT A protease	Bead autofluor	MazEF act
CN(C)C(=O)CCc1ccc2c3c([nH]c2c1)[C@]1(CCC2CCCC2)[C@@H](C(=O)N2CCOCC2)C[C@H](CC(=O)NCCN2CCOCC2)C(=O)N1CC3	-	-	-	-	-
CC(C)C1Cc2c(sc(NC(=S)NC(=O)c3ccccc3)c2C#N)CO1 (stereo unspecified)	-	-	-	-	-
CN(CC(=O)Nc1ccc(C#N)cc1)Cc1ccc(Cl)cc1Cl	-	-	-	22298	-
CN(C(=O)CSc1nnc(C2CC2)n1-c1ccccc1)C1CCS(=O)(=O)C1 (stereo unspecified)	-	-	-	-	-
Cc1ccc(-c2nnn(CC(=O)N(c3ccccc3F)C(C(=O)NCC3CCCO3)c3c[nH]c4ccccc34)n2)cc1 (stereo unspecified)	-	-	-	16194	-
NC(=O)c1cc(S(=O)(=O)N2CCCC2)ccc1OCCOc1ccccc1	.	.	.	.	-
O=C1c2ccccc2S(=O)(=O)N1CCOc1ccc(F)cc1	-	-	-	24481	-
NC(=O)CSc1nnc(-c2ccc(S(=O)(=O)N3CCOCC3)cc2)n1CC1CCCO1 (stereo unspecified)	-	-	-	22288	-
Cc1nn(CCC(=O)NNC(=S)Nc2ccc(F)cc2)c(C)c1[N+](=O)[O-]	-	-	-	22117	-
C1CCC2(CC1)C1=C(CCCC1)Nc1nnnn12	-	-	-	24281	-
CCOc1ccccc1NC(=O)Cn1c(=O)n(CCC(=O)NC2CCCC2)c(=O)c2ccccc21	-	-	-	-	.
CNc1nc2ccccc2n(C)c1=O	-	-	-	-	-
COc1ccc(S(=O)(=O)NCCC(=O)NCc2ccc(F)cc2)cc1	-	-	-	19366	-
O=C(CSc1nnc2scc(-c3ccc(Cl)cc3)n12)NCc1ccc2c(c1)OCO2	-	-	-	24173	-
Cc1ccc(C(=O)NC(=S)N2CCN(C(=O)OC(C)(C)C)CC2)cc1Br	-	-	-	-	-
Cc1cc(C)n(C(=O)COc2ccc(Cl)cc2Cl)n1	-	-	-	-	-
Nc1nc(Sc2ccc([N+](=O)[O-])c3nonc23)c2[nH]cnc2n1	-	-	-	-	59.6
O=C(CC(CC(=O)c1ccccc1)c1ccccc1)c1ccccc1	-	-	-	-	-
CCOC(=O)C(=CNc1cc(C)ccc1[N+](=O)[O-])C(=O)OCC	?	-	-	-	-
O=Cc1cccc2ccc3cccc(C(=O)O)c3c12	-	-	-	-	-
CCCCNC(=O)c1ccccc1NC(=O)CCC	-	-	-	-	-
CCC(C(=O)NC1CCCC1)N(C(=O)Cn1nnc(-c2ccc(C)o2)n1)c1cnc2ccccc2c1 (stereo unspecified)	-	-	-	26220	-
CCCCNC(=O)Nc1ccccc1CC	?	-	-	-	-
C/C(=N/NC(=O)CNC(=O)c1cccs1)c1ccco1	-	-	-	-	-
CCOc1cc(NC(=S)Nc2ccc(Cl)cc2)c(OCC)cc1NC(C)=O	-	-	-	-	-
SMILES	BoNT-F LC inh	Anthrax LF prot	BoNT A protease	Bead autofluor	MazEF act
Cn1nc(-c2ccccc2)c2nc3ccccc3nc21	-	-	-	-	+
CCOC(=O)C(=N/O)/C(C)=N/NC(C)=O	46	-	-	-	-
COCC(C)n1c(SCC(=O)Nc2cccnc2Cl)nc2ccccc2c1=O (stereo unspecified)	-	-	-	-	-
COc1cc(NS(=O)(=O)c2c(C)[nH]c(C)c2C(=O)N2CCCCC2)cc(OC)c1OC	-	-	-	-	-
COc1ccc2c(c1)-c1c(sn(-c3ccc(OC)c(OC)c3)c1=S)C(C)(C)N2	-	-	-	-	-
O=C(Nc1ccc(F)cc1)Nc1ccc(N2CCCC2)c(S(=O)(=O)Nc2ccccc2Cl)c1	-	-	-	-	53
CN(c1ccccc1)S(=O)(=O)c1cccc(NC(=O)CCNC(=O)c2ccco2)c1	-	-	-	-	-
COc1ccc(C(=O)Nn2c(C3CCC3)nc3ccccc3c2=O)c(OC)c1	-	-	-	18494	-
N#CC(C(=O)NCCc1ccccc1)c1nc2ccccc2nc1N1CCCCC1 (stereo unspecified)	-	-	-	-	150
Cc1nc2sc(C(c3ccc(Cl)cc3)N3CC(C)OC(C)C3)c(O)n2n1 (stereo unspecified)	35.9	-	-	-	-
O=C(NCCN1CCN(C(=O)c2cccs2)CC1)c1cccs1	-	-	-	22034	-
Cc1cccc(NC(=S)NCc2ccccc2Cl)c1C	37.1	-	-	-	-
Cc1ccsc1/C=N/NS(=O)(=O)c1ccc([N+](=O)[O-])cc1	-	-	-	-	-
CCCc1[nH]nc2c1C(c1ccccc1OC)C(C#N)=C(N)O2 (stereo unspecified)	-	-	-	-	-
COc1ccc(C(=O)O)cc1S(=O)(=O)Nc1ccccc1C(=O)NCc1ccc2c(c1)OCO2	-	-	-	-	-
O=C(O)CCC(=O)N1CCN(c2ncccn2)CC1	-	-	-	-	-
O=C(NCCN1CCC(n2c(=O)[nH]c3ccccc32)CC1)c1cccc(F)c1	-	-	-	-	.
CCOC(=O)c1c(NC(=O)CN2C(=O)NC(C)(c3ccc(Cl)cc3)C2=O)sc(C(=O)NC)c1C (stereo unspecified)	-	-	-	-	-
CN(C)c1ccc(N=Cc2nc(-c3ccccc3)oc2OC(=O)c2cccc(Cl)c2)cc1	-	-	-	-	126
O=C(CCn1nnc2ccccc21)Nc1nnc(Cc2ccc(F)cc2)s1	-	?	?	-	-
Fc1ccccc1COc1cccc(/C=N/n2cnnc2)c1	-	-	-	24150	-
Cc1ccc(C2C(C#N)=C(N)Oc3n[nH]c(-c4cccs4)c32)cc1 (stereo unspecified)	-	-	-	-	-
COc1ccc(-n2c(=O)c3ccccc3n(CC(=O)NC3CCCC3)c2=O)c(OC)c1	-	-	-	21567	-
CCCCOc1ccc(C(=O)NCC2(c3ccccc3)CCOCC2)cc1	-	-	?	22415	-
O=C1CCc2cc(S(=O)(=O)N3CCN(c4cccc(Cl)c4)CC3)ccc2N1	-	-	-	17938	-
SMILES	BoNT-F LC inh	Anthrax LF prot	BoNT A protease	Bead autofluor	MazEF act
COc1ccc(-n2c(C(C)n3nc(C)c([N+](=O)[O-])c3C)n[nH]c2=S)cc1 (stereo unspecified)	-	-	-	-	-
O=C(CN1C(=O)CCSc2ccccc21)Nc1ccc2c(c1)OCCO2	-	-	-	16584	-
C[N+]1(CC(=O)Nc2ccc(F)cc2)CCN(C(=O)c2ccco2)CC1	-	-	-	16539	-
CC(C)Oc1ccccc1-c1cc(C(=O)N/N=C/c2cccnc2)c2ccccc2n1	-	-	-	-	-
CCOc1ccc(N(C(=O)c2ccc(S(=O)(=O)N3CCCC3)cc2)C2C=CS(=O)(=O)C2)cc1 (stereo unspecified)	-	-	-	-	-
O=C(CN1CCCc2ccccc21)Nc1cc(S(=O)(=O)N2CCCC2)ccc1Cl	-	-	-	-	-
CC(=O)OCCC(NS(=O)(=O)OCC(Cl)(Cl)Cl)c1ccccc1 (stereo unspecified)	-	-	-	-	-
Cc1ccc(NC(=O)C2CCN(S(C)(=O)=O)CC2)cc1	-	-	?	22760	-
CNc1ccc(Br)cc(C(=O)/C=C/c2cc(OC)ccc2OC)c1=O	-	-	-	17230	-

Screening results as filed in PubChem.
